Source: PubChem BioAssay AID493231 (Broad Institute, 2011)
Measured potencies and affinities stand elsewhere. Active and inactive are the calls of the source. How the calls were made is not given here.

Target: Acyl-homoserine lactone acylase PvdQ (Pseudomonas aeruginosa (strain ATCC 15692 / DSM 22644 / CIP 104116 / JCM 14847 / LMG 12228 / 1C / PRS 101 / PAO1)) (UniProt Q9I194)
Experiment: PvdQ acylase enzyme activity blockers – biochemical, fluorescence, plate reader and imaging, cherry-picks, dose response (AID 493231);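 further: more negative values mean stronger inhibition of the acylase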
Settings: purified PvdQ acylase, fluorogenic substrate; series mostly up to 10 µM

Sequence of Acyl-homoserine lactone acylase PvdQ (Pseudomonas aeruginosa (strain ATCC 15692 / DSM 22644 / CIP 104116 / JCM 14847 / LMG 12228 / 1C / PRS 101 / PAO1)) (Q9I194 whole entry, looked up): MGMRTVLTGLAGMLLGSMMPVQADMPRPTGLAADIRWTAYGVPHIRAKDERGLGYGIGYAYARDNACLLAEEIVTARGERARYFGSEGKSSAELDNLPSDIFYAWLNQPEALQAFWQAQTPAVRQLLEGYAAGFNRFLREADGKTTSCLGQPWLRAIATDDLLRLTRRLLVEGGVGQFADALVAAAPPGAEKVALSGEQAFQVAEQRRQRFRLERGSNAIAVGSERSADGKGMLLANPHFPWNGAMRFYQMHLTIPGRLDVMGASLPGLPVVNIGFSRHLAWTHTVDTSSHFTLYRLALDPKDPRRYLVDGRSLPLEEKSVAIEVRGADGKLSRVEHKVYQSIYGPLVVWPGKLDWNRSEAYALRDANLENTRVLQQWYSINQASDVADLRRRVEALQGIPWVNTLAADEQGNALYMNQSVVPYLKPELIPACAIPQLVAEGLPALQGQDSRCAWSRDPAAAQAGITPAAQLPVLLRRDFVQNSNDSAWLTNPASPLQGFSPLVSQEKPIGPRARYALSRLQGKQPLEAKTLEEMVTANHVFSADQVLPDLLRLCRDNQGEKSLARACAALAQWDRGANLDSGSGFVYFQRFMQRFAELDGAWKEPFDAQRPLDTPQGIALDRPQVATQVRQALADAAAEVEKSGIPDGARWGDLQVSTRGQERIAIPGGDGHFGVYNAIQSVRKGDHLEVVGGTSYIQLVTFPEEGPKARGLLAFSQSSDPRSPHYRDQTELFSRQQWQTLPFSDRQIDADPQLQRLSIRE

outcome, inactive:
O=C(NCCCn1ccnc1)c1nn2c(C(F)(F)F)cc(-c3ccccc3)nc2c1Cl
COC(=O)C1CCN(C2CC(=O)N(c3cc(C)cc(C)c3)C2=O)CC1 (stereo not given)
CCn1c(SCC(=O)N/N=C/c2ccc(C)o2)nnc1-c1ccc(C(C)(C)C)cc1
O=C(/C=C/c1ccc(Cl)c([N+](=O)[O-])c1)c1ccc(O)cc1
CC1=C(C(=O)Nc2ccccc2)C(c2coc3ccccc3c2=O)C2=C(CCCC2=O)N1 (stereo not given)
CCCc1nnc(NC(=O)Cn2cnc3ccccc3c2=O)s1
O=C(NCCc1ccc2c(c1)OCCO2)c1ccccc1F
Cc1nc(N2CCNCC2)c2c3c(sc2n1)CCCC3
O=C1OC(Nc2ccc3c(c2)OCO3)c2ccccc21 (stereo not given)
CCN1CCCC1CN(Cc1cc2ccc(C)cc2[nH]c1=O)C(=S)Nc1cccc(OC)c1 (stereo not given)
O=C(N/N=C/c1cccnc1)C1CC1(c1ccccc1)c1ccccc1 (stereo not given)
Cc1ccc(-c2nc3ccsc3c(=O)o2)cc1
COc1ccc(OC)c(C(=O)c2oc3ccccc3c2NC(C)=O)c1
Cc1ccc(N(c2ncnc(N)c2[N+](=O)[O-])C2CCCCC2)cc1
CS(=O)(=O)N(CC(=O)Nc1ccccc1C(=O)N1CCOCC1)c1ccccc1
Cc1ccccc1NC(=O)Cn1nc(-c2ccccc2)nc1-c1ccccc1
CN(C)CCN(C(=O)C1=COCCO1)c1nc2ccc(Cl)cc2s1
CS(=O)(=O)c1ccc(Cl)c(NC(=O)COC(=O)c2ccc(F)cc2Cl)c1
O=C(O)c1cccc(CN2C(=O)c3ccccc3C2=O)c1
COc1ccc(C2NCCc3c2[nH]c2ccccc32)cc1COc1ccc(F)cc1 (stereo not given)
Cc1ccc2[nH]c(=O)c(CC=C(Cl)Cl)c(C)c2c1
CCSc1ccc(-c2cccc([N+](=O)[O-])c2)nn1
COCCNC(=O)c1cc2nc(-c3ccccc3)cc(C)n2n1
Cn1c(=O)c2[nH]c(-c3ccccc3)c(O)c2n(C)c1=O
Cn1c(=O)c2c(ncn2CC(=O)OCC(=O)NCc2ccc(Cl)cc2)n(C)c1=O
COc1ccccc1C1CCN(C(=O)C2CCCCC2)CC1
Cc1cc(NC(=O)Nc2ccc(F)c(Cl)c2)no1
COCC(=O)N1CCC(Oc2ccc(C(=O)NCCc3ccncc3)cc2)CC1
COC(=O)CNC(c1ccccc1)c1cc(C)ccc1NS(=O)(=O)c1ccc(C)cc1 (stereo not given)
COc1cc2nc(CN3CCN(S(=O)(=O)c4c(F)cccc4F)CC3)[nH]c(=O)c2cc1OC
CC(=O)N/C(=N/c1nc(C)cc(C)n1)Nc1ccc(C)cc1C
CNC(=S)N/N=C/c1cc(C)n(-c2ccc(Cl)c(Cl)c2)c1C
COc1ccc(CC(=O)NNC(=S)NCC2CC2)cc1OC
O=C(NCC1CCCCC1)c1cc(Br)ccc1Cl
CCOc1ccccc1NC(=S)N1CCC(NC(=O)NC23CC4CC(CC(C4)C2)C3)CC1
